From the supplement of paper PMC11417369
± gives the standard deviation of the averaged measurements. Over roughly 25,000 sequences, “ln(normalized median fluorescence intensity)” has its median near 8.9; the highest 2% begin near 10. For the sample, the highest values were picked, then their nearest neighbours and some sequences at random.

These sequences were tested on PfAP2-LT AP2 domain (GST-tagged) (assay: gcPBM binding intensity (ln(normalized median fluorescence intensity)); higher = stronger DNA binding).
Procedure, shortened: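 Binding intensity is the highest Masliner-normalised natural-log median intensity over replicate spots in either probe orientation. To obtain it, GST-tagged P. falciparum DNA-binding domains made in E. coli were incubated for 1 h on an Agilent 4 × 180k array of primer-extended double-stranded 36-bp intergenic genomic probes plus negative controls. Detection used Alexa488 anti-GST antibody with scanning at 488 nm.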

Sequence | gcPBM binding intensity (ln)
AAAATAATAATAGGCACACATATATATATATATATA [CACACA_site2058] | 9.99 ± 0.21
TATTAATACAGACACACACACACACCCAATAAAATA [CACACA_site243] | 10.29 ± 0.05
ATTTTAACCAATTATTGTACTTGGTTATTCTTTTTT [XGTACX_site7453] | 8.94 ± 0.45
GCCAAAAGGATATGCACACACACACCCATATATATA [CACACA_site2198] | 9.94 ± 0.42
CACACGCACAGACACACACACACACGGATATAAATA [CACACA_site6301] | 10.2 ± 0.38
ATTTGGCATGGACACACACACACACCGACAGACATA [CACACA_site4491] | 10 ± 0.27
TATATATATATTATATGTACGTATGTATGTATATAT [XGTACX_site6451] | 8.88 ± 0.3
AAAAAAAAAAAACACACACACACATACAAAATATAT [CACACA_site1448] | 10.04 ± 0.071
AGTAAATTATATATCTGTACATATATATATGTGTAT [XGTACX_site5519] | 9.04 ± 0.28
ATATAATAAAATGACACACGCATATATATATATATA [CACACA_site2789] | 9.955 ± 0.021
CGAGCAAGACGGGGTGCACACAAACTAATATGCCGA [CACACA_site7936] | 9.55 ± 0.5
ATTATGCACCAACACACACACACACCCCTAAAAAAT [CACACA_site2568] | 10.04 ± 0.057
TCTTTGAATTTTTTAACACACACATGGGTGGATATA [CACACA_site8474] | 9.04 ± 0.38
ATAGTATACAGACACACACACACACCGATATATATA [CACACA_site8511] | 10.1 ± 0.13
TGAAAATATTTTATATGTACATATATTATCAATACA [XGTACX_site92] | 8.64 ± 0.38
AACAACTATTAATTTACACACATGTATTTATTTTAC [CACACA_site5683] | 9.3 ± 0.4
CAACAACAAAAAAAAAAATAATAATAATAAAAAATA [TGCATGCA_negctrl_site271] | 8.71 ± 0.5
ATAGCTTTTATTTAAAGTACAAAAAGGATGTTGAAA [XGTACX_site3810] | 8.46 ± 0.44
AAAAAAAAAAGAAACACACACATATATATATAGAAT [CACACA_site1777] | 9.44 ± 0.39
AGATATAAGAAAAGCACACACACACCCAAAAAAAAA [CACACA_site2826] | 10.2 ± 0.18
TAAACACCCATACATACACACATACATACACCCATA [CACACA_site5125] | 9.63 ± 0.18
TTATTTATAAATATTAATTTTTTTTTTTTTTTTTTT [XGTACX_negctrl_site105] | 8.01 ± 0.5

Sequence | gcPBM binding intensity (ln)
AAAAGTTATAGACACACACACATATAAATATAGATT [CACACA_site6617] | 9.57 ± 0.3
TATATTATTAATTAGGGTACAAAAAAAAAATTTTTT [XGTACX_site7762] | 8.3 ± 0.48
AAAAAGAAAAAAAACACACACAAATATAAATAAATA [CACACA_site1183] | 9.24 ± 0.49
ATATATATATATATATGTACATATTTTATAACTGTA [XGTACX_site5395] | 9.72 ± 0.35
CATATACATAGACACACACACACATAAATAAATATA [CACACA_site6749] | 9.91 ± 0.33
TTGAAGGTGGCAATGTGTACATAGAATAACCAGTGC [XGTACX_site4738] | 9.15 ± 0.54
AATTGTGCATTATATTGTACACGTGTTGTATATATT [XGTACX_site975] | 9.18 ± 0.33
ACACATACATATACATACACATTGTTTTCATGCATC [XGTACX_negctrl_site126] | 9.2 ± 0.39
ATATGTTCTACAAAAAAGATGTCGATTTATTTTCTT [CACACA_negctrl_site1179] | 8.56 ± 0.49
AAATAAAAAAAATAAAAGCAATCATAATAAAAATCT [CACACA_negctrl_site161] | 8.79 ± 0.46
CATAAATACATACATACACACATATTTATATTTATA [CACACA_site7071] | 9.16 ± 0.4
AGAGAGAGAAATACAAGTACATGTGAAACCAATCTA [XGTACX_site2767] | 9.04 ± 0.46
ATAAATAAAGGACACACACACACACTAGAAAAAAAA [CACACA_site5450] | 10.2 ± 0.3
AATATATAAACATATACACACAAAAACATATATATA [CACACA_site4855] | 9.21 ± 0.33
TGAACACAGACAAATACACACAAAAAAAATAAATAA [CACACA_site4298] | 9.28 ± 0.57
GTTCATCACATATACACATGCATATTCTAATATGTA [TGCATGCA_site809] | 8.95 ± 0.41
AAAAAAAAAAAAAAAAAAAAAAAAATATATATATAT [CACACA_negctrl_site436] | 9.25 ± 0.27
AAAAAAAAAAAAAACACACACACACCCATACCCATA [CACACA_site5577] | 10.215 ± 0.0071
TTTTTTTAAAAAAAGGGTACATATATATATTTTTCT [XGTACX_site1066] | 8.43 ± 0.49
TTTTTTTTTGAAAAAAGTACTTAATTTTTAAGAAGA [XGTACX_site3591] | 7.83 ± 0.3
TACACAAGGGGAAAAATATATATATATATATATATA [TGCATGCA_negctrl_site217] | 9.88 ± 0.028
TATATACACAGACACACACACACATACACGCACATA [CACACA_site6909] | 10.1 ± 0.22
